# Test results: PubChem BioAssay
# Several values for one entry are separate records, joined by “and”; a condition that tells them apart may be missing. Equal values may be shown once. Activity calls are given as the source filed them. Cut-off read from the data, not from the text of the source, unless noted: active = inhibition above about 80%; inactive = the rest.
# Legend:
# [1] = growth inhibition, single agents and combos, UWB1.289, cell-based, BGB or cisplatin combos, synergistic combos for chromothripsis tumors (AID 1671456); conditions: UWB1.289 ovarian carcinoma cells, stronger effect = higher value;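 note: cells exposed to compound for four days; 0% = vehicle DMSO and 100% = killing by high DMSO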
# [2] = growth inhibition, single agents and combos, LFS_MB_2R, cell-based, cisplatin combos, synergistic combos for chromothripsis tumors (AID 1671457); conditions: LFS_MB_2R medulloblastoma cells, stronger effect = higher value;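 note: cells exposed to compound for four days before readout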
# [3] = growth inhibition, MDA-MB-436, cell-based, BGB or cisplatin combos, synergistic combos for chromothripsis tumors (AID 1671458; call rule not given here;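 note: cells exposed for 96 hours; 0% = vehicle DMSO and 100% = killing by high DMSO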); conditions: MDA-MB-436 breast carcinoma growth inhibition, drug combinations, stronger effect = higher value
# [4] = UWB1.289_BRCA1 ovarian cancer growth, cell-based, BGB or cisplatin combinations (AID 1671459); conditions: UWB1.289 BRCA1 ovarian carcinoma, drug combinations, stronger effect = higher value
# [5] = drug combination toxicity in non-malignant astrocytes – cell-based, BGB or cisplatin IC20 combos, cytotoxicity control for chromothriptic childhood tumor combination screen (AID 1671460); conditions: Human astrocytes, viability inhibition, drug combinations, at 0.5 µM, stronger effect = higher value;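 note: cells exposed to compounds for 96 hours before viability readout; 0% = vehicle and 100% = killing control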
# [6] = BT084 cell growth, single and combined drugs, ICGC_MB145, cisplatin and BGB IC40 combos (AID 1671461); conditions: BT084 medulloblastoma cells, drug combinations, stronger effect = higher value;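 note: cells exposed to drugs for 96 hours; 0% = vehicle DMSO and 100% = high DMSO full killing control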
# [7] = RCMB18 cell growth, single agent and combined, cisplatin and BGB IC40 combos (AID 1671462); conditions: RCMB18 medulloblastoma cells, stronger effect = higher value;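 note: cells exposed to compound for four days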
# [8] = CRL1545 cell growth, single agent and combined, cisplatin and BGB IC20 combos (AID 1671464); conditions: CRL1545 osteosarcoma cells, stronger effect = higher value;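 note: cells exposed to compound for 96 hours before readout; 0% = vehicle DMSO and 100% = high DMSO killing control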
# [9] = tested on: F380Y; experiment: BK channel mutant inhibitors and activators – cell-based, U2OS BacMam, thallium flux, beta subunits, selectivity assay, profiling panel (AID 1259406;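 active = thallium flux through the channel raised or lowered by more than 3 SD from vehicle-only wells, actives on both sides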;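 note: initial slope of Thallos dye fluorescence rise after thallium is added; log ratio against the mean of 0.3% DMSO vehicle wells on the same plate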); conditions: U2OS BacMam BK variants, at 30 µM
# [10] = tested on: F380Y/beta1; experiment: as above; conditions: U2OS BacMam BK variants, at 30 µM
# [11] = measured here: inhibition with BGB combination, at 0.05 µM
# [12] = measured here: inhibition with cisplatin combination, at 0.05 µM
# [13] = measured here: combination with cisplatin, at 0.5 µM
# [14] = measured here: combination with cisplatin, at 5 µM
# [15] = measured here: BGB combination, at 0.5 µM
# [16] = measured here: BGB combination, at 5 µM
# [17] = measured here: cisplatin combination, at 0.5 µM
# [18] = measured here: cisplatin combination, at 5 µM
# [19] = BGB combination, concentration series, at 5 µM
# [20] = cisplatin combination, concentration series, at 5 µM
# [21] = measured here: combo with BGB IC20
# [22] = measured here: combo with cisplatin IC20
# [23] = cisplatin combination, at 0.5 µM
# [24] = measured here: BGB IC40 combination 0.05 uM, at 0.05 µM
# [25] = measured here: BGB IC40 combination, at 0.05 µM
# [26] = measured here: with BGB IC20 combination, at 0.5 µM
# [27] = measured here: with cisplatin IC20 combination, at 0.5 µM
smiles,measurement,setting,value
Nc1[nH]c(=O)ncc1F,inhibition,[1]; at 0.5 µM,-7.68% (inactive)
same,inhibition,[1]; [11],-29.7%
same,inhibition,[1]; [12],-21.7%
same,inhibition,[2]; at 0.5 µM,-27.6% (inactive)
same,inhibition,[2]; [13],-24.1%
same,inhibition,[2]; [14],-29.1%
same,inhibition,[3]; at 0.5 µM,-31.1% (inactive)
same,inhibition,[3]; [15],-21.4%
same,inhibition,[3]; [16],-20.1%
same,inhibition,[3]; [17],-54.4%
same,inhibition,[3]; [18],-28.4%
same,inhibition,[4]; [19],-10.1%
same,inhibition,[4]; at 0.5 µM,-22% (inactive)
same,inhibition,[4]; [20],-7.2%
same,inhibition,[5],-16.9% (inactive)
same,inhibition,[5]; [21],-11.3%
same,inhibition,[5]; [22],-15.3%
same,inhibition,[6]; at 0.5 µM,-18.1% (inactive)
same,inhibition,[6]; [23],-7.67%
same,inhibition,"[6]; cisplatin combination, at 5 µM",-29%
same,inhibition,[6]; [24],-18.5%
same,inhibition,"[6]; single agent, at 5 µM",-35%
same,inhibition,[7]; at 0.5 µM,-4.87% (inactive)
same,inhibition,"[7]; cisplatin combo, at 5 µM",12.7%
same,inhibition,[7]; [25],-1.76%
same,inhibition,[7]; [13],22.6%
same,inhibition,"[7]; single agent, at 5 µM",67.5%
same,inhibition,[8]; at 0.5 µM,-33% (inactive)
same,inhibition,[8]; [26],-8.11%
same,inhibition,[8]; [27],-45.4%
same,inhibition,"[8]; single agent, at 0.05 µM",-16.8%
same,inhibition,"[8]; single agent, at 5 µM",-1.42%
same,log fold change Tl+ flux,[9],0.0331 (inactive)
same,log fold change Tl+ flux,[10],0.0164 (inactive)
O=C(CCNNC(=O)c1ccncc1)NCc1ccccc1,log fold change Tl+ flux,[9],0.000985 (inactive)
same,log fold change Tl+ flux,[10],0.00246 (inactive)
Cc1oncc1C(=O)Nc1ccc(C(F)(F)F)cc1,inhibition,[1]; at 0.5 µM,4.13% (inactive)
same,inhibition,[1]; [11],-13.1%
same,inhibition,[1]; [12],-27.7%
same,inhibition,[2]; at 0.5 µM,-14.8% (inactive)
same,inhibition,[2]; [13],-17.8%
same,inhibition,[2]; [14],30.1%
same,inhibition,[3]; at 0.5 µM,3.93% (inactive)
same,inhibition,[3]; [15],12.3%
same,inhibition,[3]; [16],48.9%
same,inhibition,[3]; [17],-7.42%
same,inhibition,[3]; [18],42.4%
same,inhibition,[4]; [19],74.1%
same,inhibition,[4]; at 0.5 µM,6.99% (inactive)
same,inhibition,[4]; [20],66.1%
same,inhibition,[5],23.1% (inactive)
same,inhibition,[5]; [21],15.1%
same,inhibition,[5]; [22],28.3%
same,inhibition,[6]; at 0.5 µM,5.65% (inactive)
same,inhibition,[6]; [23],-5.97%
same,inhibition,"[6]; cisplatin combination, at 5 µM",60.5%
same,inhibition,[6]; [24],32%
same,inhibition,"[6]; single agent, at 5 µM",51.2%
same,inhibition,[7]; at 0.5 µM,-7.24% (inactive)
same,inhibition,"[7]; cisplatin combo, at 5 µM",23.6%
same,inhibition,[7]; [25],-20.4%
same,inhibition,[7]; [13],-2.75%
same,inhibition,"[7]; single agent, at 5 µM",34.1%
same,inhibition,[8]; at 0.5 µM,-17.2% (inactive)
same,inhibition,[8]; [26],-12.4%
same,inhibition,[8]; [27],-21.5%
same,inhibition,"[8]; single agent, at 0.05 µM",-28.9%
same,inhibition,"[8]; single agent, at 5 µM",28.1%
CCn1cc(C(=O)O)c(=O)c2cc(F)c(N3CCNC(C)C3)c(F)c21 (stereo not given),inhibition,[1]; at 0.5 µM,-5.87% (inactive) and 3.27% (inactive)
same,inhibition,[1]; [11],-15.8% and -6.81%
same,inhibition,[1]; [12],-31.3% and -16.8%
same,inhibition,[2]; at 0.5 µM,-11.7% (inactive) and -17.4% (inactive)
same,inhibition,[2]; [13],-16.5% and -22.2%
same,inhibition,[2]; [14],-74.9% and -58.2%
same,inhibition,[3]; at 0.5 µM,-41.7% (inactive) and -18.1% (inactive)
same,inhibition,[3]; [15],-27.8% and -13.8%
same,inhibition,[3]; [16],-28.2% and -9.38%
same,inhibition,[3]; [17],-66.9% and -25.1%
same,inhibition,[3]; [18],-19.8% and -29.7%
same,inhibition,[4]; [19],-32.2% and -2.47%
same,inhibition,[4]; at 0.5 µM,-9.31% (inactive) and 2.01% (inactive)
same,inhibition,[4]; [20],-6.73% and 11.3%
same,inhibition,[5],-10.6% (inactive) and 4.2% (inactive)
same,inhibition,[5]; [21],-11.6% and -0.829%
same,inhibition,[5]; [22],-24.3% and -1.68%
same,inhibition,[6]; at 0.5 µM,-29.5% (inactive) and -34.2% (inactive)
same,inhibition,[6]; [23],-4.32% and -19.8%
same,inhibition,"[6]; cisplatin combination, at 5 µM",-10.2% and -20.4%
same,inhibition,[6]; [24],-19.8% and -12.4%
same,inhibition,"[6]; single agent, at 5 µM",-14.7% and -12.9%
same,inhibition,[7]; at 0.5 µM,-20.2% (inactive) and -5.16% (inactive)
same,inhibition,"[7]; cisplatin combo, at 5 µM",-24.3% and 18.4%
same,inhibition,[7]; [25],-16.8% and -25.7%
same,inhibition,[7]; [13],-27.2% and 7.44%
same,inhibition,"[7]; single agent, at 5 µM",-21.5% and -4.86%
same,inhibition,[8]; at 0.5 µM,-53.2% (inactive) and 15% (inactive)
same,inhibition,[8]; [26],-48% and 1.95%
same,inhibition,[8]; [27],-59.3% and 19.8%
same,inhibition,"[8]; single agent, at 0.05 µM",-84.2% and 11.3%
same,inhibition,"[8]; single agent, at 5 µM",-56% and 4.55%
